Reference: ChEMBL document CHEMBL1961873, “Compounds: GSK PKIS; Assays: Nanosyn kinase panel” (2012)

Assays:
[1] = target: Serine/threonine-protein kinase MARK2 (Homo sapiens) (UniProt Q7KZI7); conditions: at 1 µM
[2] = target: PAS domain-containing serine/threonine-protein kinase (Homo sapiens) (UniProt Q96RG2); conditions: at 0.1 µM
[3] = target: PAS domain-containing serine/threonine-protein kinase (Homo sapiens) (UniProt Q96RG2); conditions: at 1 µM
[4] = target: Phosphorylase b kinase gamma catalytic chain, skeletal muscle/heart isoform (Homo sapiens) (UniProt Q16816); conditions: at 0.1 µM
[5] = target: Phosphorylase b kinase gamma catalytic chain, skeletal muscle/heart isoform (Homo sapiens) (UniProt Q16816); conditions: at 1 µM
[6] = target: T1, Phosphorylase b kinase gamma catalytic chain, liver/testis isoform (Homo sapiens) (UniProt P15735); conditions: at 0.1 µM
T1 sequence (whole entry): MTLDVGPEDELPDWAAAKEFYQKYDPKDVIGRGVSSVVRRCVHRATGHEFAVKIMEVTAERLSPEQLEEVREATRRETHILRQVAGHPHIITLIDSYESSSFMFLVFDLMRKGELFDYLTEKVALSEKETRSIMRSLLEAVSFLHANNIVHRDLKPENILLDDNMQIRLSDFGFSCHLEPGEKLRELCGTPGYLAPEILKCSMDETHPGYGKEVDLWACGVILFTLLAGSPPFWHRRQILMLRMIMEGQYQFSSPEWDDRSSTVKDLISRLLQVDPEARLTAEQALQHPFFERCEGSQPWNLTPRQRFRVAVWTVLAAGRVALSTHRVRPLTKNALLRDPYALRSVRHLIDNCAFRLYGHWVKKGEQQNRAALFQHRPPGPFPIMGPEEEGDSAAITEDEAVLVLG

[7] = target: T1, Phosphorylase b kinase gamma catalytic chain, liver/testis isoform (Homo sapiens); conditions: at 1 µM
[8] = target: Serine/threonine-protein kinase pim-1 (Homo sapiens) (UniProt P11309); conditions: at 0.1 µM
[9] = target: Serine/threonine-protein kinase pim-1 (Homo sapiens) (UniProt P11309); conditions: at 1 µM
[10] = target: Serine/threonine-protein kinase pim-2 (Homo sapiens) (UniProt Q9P1W9); conditions: at 0.1 µM
[11] = target: Serine/threonine-protein kinase pim-2 (Homo sapiens) (UniProt Q9P1W9); conditions: at 1 µM
[12] = target: Serine/threonine-protein kinase pim-3 (Homo sapiens) (UniProt Q86V86); conditions: at 0.1 µM
[13] = target: Serine/threonine-protein kinase pim-3 (Homo sapiens) (UniProt Q86V86); conditions: at 1 µM
[14] = target: T2, MAP kinase-activated protein kinase 5 (Homo sapiens) (UniProt Q8IW41); conditions: at 0.1 µM
T2 sequence (whole entry): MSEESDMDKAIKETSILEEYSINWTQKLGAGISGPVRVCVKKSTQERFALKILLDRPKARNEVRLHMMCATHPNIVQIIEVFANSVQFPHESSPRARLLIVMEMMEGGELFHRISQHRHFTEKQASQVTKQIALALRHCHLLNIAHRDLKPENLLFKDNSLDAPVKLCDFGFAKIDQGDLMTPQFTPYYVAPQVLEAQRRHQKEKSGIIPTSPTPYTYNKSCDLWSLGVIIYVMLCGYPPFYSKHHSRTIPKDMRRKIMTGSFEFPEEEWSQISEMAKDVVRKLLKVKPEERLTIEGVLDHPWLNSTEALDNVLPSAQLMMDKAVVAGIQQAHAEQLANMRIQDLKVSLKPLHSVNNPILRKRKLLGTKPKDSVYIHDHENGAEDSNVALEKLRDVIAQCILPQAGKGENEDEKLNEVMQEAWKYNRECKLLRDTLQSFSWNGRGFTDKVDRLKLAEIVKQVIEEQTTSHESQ

[15] = target: T2, MAP kinase-activated protein kinase 5 (Homo sapiens); conditions: at 1 µM
[16] = target: Serine/threonine-protein kinase SIK1 (Homo sapiens) (UniProt P57059); conditions: at 0.1 µM
[17] = target: Serine/threonine-protein kinase SIK1 (Homo sapiens) (UniProt P57059); conditions: at 1 µM
[18] = target: Serine/threonine-protein kinase SIK2 (Homo sapiens) (UniProt Q9H0K1); conditions: at 0.1 µM
[19] = target: Serine/threonine-protein kinase SIK2 (Homo sapiens) (UniProt Q9H0K1); conditions: at 1 µM
[20] = target: T3, Serine/threonine-protein kinase TBK1 (Homo sapiens) (UniProt Q9UHD2); conditions: at 0.1 µM;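 also: values are the mean TBK1 inhibition, taken from the GSK PKIS screening data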
T3 sequence (whole entry): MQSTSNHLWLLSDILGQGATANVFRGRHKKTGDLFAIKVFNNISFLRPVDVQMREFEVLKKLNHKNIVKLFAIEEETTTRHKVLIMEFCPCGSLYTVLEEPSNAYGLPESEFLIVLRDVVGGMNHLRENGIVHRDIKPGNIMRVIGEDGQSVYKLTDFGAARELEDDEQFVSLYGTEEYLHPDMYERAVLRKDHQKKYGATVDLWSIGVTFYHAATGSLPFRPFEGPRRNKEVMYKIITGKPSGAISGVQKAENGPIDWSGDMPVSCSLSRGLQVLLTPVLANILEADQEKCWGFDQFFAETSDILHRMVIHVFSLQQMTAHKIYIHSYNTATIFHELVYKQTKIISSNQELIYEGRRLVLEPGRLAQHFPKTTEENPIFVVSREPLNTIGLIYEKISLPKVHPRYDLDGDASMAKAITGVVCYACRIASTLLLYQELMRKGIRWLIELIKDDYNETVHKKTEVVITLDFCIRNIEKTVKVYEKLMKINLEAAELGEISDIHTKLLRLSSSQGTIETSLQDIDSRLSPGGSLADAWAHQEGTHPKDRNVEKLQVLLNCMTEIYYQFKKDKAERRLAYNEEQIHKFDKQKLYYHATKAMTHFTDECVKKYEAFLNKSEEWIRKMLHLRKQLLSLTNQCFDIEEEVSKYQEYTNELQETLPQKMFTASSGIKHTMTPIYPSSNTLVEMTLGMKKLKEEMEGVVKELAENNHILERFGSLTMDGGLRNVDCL

Sequence of PAS domain-containing serine/threonine-protein kinase (Homo sapiens) (Q96RG2 whole entry, the tested form may be a part, canonical isoform): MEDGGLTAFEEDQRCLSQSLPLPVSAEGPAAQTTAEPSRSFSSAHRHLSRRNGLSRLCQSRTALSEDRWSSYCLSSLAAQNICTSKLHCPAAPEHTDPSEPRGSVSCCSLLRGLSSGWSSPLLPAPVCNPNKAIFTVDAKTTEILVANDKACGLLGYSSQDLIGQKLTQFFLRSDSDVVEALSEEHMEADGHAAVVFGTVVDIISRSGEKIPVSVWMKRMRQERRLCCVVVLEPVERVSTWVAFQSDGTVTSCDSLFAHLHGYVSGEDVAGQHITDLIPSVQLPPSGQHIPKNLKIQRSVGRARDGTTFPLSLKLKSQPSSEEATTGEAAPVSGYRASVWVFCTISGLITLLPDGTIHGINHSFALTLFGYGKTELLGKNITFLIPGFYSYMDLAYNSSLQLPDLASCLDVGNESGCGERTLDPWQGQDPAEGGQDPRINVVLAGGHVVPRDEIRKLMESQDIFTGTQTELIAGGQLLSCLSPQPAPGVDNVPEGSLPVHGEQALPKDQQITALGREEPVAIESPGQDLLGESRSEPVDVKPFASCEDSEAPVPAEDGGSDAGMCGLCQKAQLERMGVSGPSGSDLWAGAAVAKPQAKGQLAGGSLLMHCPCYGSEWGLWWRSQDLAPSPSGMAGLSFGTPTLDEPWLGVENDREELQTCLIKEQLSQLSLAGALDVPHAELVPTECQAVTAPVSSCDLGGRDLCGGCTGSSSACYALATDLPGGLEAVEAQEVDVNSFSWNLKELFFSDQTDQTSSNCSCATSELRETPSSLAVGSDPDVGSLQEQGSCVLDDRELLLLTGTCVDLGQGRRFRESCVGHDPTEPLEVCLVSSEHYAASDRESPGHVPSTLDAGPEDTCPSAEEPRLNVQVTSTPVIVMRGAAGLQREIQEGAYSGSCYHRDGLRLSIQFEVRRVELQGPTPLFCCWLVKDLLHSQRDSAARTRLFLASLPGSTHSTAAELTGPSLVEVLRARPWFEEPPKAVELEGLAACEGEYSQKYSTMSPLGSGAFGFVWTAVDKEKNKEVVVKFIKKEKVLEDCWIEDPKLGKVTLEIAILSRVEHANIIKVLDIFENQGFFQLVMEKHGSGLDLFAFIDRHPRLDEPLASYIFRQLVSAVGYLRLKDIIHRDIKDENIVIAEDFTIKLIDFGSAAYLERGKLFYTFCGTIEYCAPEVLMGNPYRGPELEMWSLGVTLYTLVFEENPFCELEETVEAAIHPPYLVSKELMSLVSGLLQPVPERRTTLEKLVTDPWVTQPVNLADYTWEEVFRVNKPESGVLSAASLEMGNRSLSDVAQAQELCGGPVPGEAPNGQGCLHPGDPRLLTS
Sequence of Serine/threonine-protein kinase pim-1 (Homo sapiens) (P11309 whole entry, looked up): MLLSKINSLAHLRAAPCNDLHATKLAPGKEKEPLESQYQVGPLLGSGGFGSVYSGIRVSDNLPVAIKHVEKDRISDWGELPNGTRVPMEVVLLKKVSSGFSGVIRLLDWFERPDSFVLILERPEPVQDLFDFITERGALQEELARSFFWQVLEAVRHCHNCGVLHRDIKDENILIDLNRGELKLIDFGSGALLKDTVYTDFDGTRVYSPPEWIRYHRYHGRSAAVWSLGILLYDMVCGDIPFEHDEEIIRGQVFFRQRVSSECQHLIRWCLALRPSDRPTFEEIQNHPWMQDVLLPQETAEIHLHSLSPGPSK
Sequence of Serine/threonine-protein kinase MARK2 (Homo sapiens) (Q7KZI7 whole entry, the tested form may be a part): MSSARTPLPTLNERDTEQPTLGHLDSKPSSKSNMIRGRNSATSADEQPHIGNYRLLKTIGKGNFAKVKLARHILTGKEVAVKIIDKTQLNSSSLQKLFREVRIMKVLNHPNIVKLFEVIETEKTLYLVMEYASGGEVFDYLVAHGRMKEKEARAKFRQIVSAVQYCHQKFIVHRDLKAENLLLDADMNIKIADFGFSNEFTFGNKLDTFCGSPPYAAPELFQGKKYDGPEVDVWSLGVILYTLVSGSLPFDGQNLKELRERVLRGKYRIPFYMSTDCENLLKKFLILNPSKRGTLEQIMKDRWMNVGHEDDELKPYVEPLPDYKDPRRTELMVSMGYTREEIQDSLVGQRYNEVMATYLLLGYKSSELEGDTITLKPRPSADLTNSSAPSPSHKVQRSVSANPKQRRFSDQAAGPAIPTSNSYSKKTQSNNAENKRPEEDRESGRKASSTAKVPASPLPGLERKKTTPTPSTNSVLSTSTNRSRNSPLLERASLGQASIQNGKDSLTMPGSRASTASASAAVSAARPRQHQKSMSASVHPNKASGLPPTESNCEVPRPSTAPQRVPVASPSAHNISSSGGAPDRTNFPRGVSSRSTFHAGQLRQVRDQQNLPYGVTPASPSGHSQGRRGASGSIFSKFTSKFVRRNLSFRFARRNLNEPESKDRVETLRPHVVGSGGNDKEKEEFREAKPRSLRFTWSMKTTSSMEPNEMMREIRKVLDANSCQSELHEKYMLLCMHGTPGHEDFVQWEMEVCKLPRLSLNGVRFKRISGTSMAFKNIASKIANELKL
Sequence of Serine/threonine-protein kinase pim-2 (Homo sapiens) (Q9P1W9 whole entry, looked up): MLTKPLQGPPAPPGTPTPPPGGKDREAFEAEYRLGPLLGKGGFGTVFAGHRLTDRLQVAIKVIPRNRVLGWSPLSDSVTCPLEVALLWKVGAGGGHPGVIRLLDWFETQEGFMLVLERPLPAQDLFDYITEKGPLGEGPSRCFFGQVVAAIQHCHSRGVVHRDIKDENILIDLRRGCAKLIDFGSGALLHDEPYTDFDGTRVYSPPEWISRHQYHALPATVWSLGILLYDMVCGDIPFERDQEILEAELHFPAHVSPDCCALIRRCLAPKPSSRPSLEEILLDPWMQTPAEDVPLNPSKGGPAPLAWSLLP
Sequence of Phosphorylase b kinase gamma catalytic chain, skeletal muscle/heart isoform (Homo sapiens) (Q16816 whole entry, looked up, canonical isoform): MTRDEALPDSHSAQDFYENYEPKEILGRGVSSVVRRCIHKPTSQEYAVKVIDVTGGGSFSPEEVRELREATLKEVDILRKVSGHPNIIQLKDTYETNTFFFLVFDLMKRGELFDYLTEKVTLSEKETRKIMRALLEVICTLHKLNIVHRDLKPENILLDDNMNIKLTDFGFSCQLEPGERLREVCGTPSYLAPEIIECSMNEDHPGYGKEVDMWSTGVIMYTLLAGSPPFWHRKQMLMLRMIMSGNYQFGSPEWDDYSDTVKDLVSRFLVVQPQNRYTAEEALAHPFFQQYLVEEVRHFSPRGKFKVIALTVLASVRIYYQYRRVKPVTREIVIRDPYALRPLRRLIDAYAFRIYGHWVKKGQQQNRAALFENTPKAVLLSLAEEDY
Sequence of Serine/threonine-protein kinase SIK1 (Homo sapiens) (P57059 whole entry): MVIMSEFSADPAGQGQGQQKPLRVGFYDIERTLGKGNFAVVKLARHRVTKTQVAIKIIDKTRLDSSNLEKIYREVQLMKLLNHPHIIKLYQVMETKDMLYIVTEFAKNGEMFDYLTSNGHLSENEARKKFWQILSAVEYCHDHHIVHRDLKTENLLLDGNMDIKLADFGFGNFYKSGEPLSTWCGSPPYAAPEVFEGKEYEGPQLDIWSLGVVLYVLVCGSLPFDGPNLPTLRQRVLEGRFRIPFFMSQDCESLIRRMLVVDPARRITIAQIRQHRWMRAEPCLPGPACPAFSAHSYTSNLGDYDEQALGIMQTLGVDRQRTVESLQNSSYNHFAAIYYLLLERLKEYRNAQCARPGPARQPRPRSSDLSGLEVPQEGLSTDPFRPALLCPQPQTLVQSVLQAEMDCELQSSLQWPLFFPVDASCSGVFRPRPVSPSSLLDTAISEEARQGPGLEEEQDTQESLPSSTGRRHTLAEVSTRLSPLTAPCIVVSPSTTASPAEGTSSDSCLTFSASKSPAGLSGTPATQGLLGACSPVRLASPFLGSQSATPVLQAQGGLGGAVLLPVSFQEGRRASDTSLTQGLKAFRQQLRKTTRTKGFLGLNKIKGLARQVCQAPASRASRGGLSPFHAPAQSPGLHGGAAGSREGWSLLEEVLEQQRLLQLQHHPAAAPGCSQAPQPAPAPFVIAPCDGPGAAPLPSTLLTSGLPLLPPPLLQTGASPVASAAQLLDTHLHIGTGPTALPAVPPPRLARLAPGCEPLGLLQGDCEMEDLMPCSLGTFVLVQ

| SMILES | inhibition [1] [%] | inhibition [2] [%] | inhibition [3] [%] | inhibition [4] [%] | inhibition [5] [%] | inhibition [6] [%] | inhibition [7] [%] | inhibition [8] [%] | inhibition [9] [%] | inhibition [10] [%] | inhibition [11] [%] | inhibition [12] [%] | inhibition [13] [%] | inhibition [14] [%] | inhibition [15] [%] | inhibition [16] [%] | inhibition [17] [%] | inhibition [18] [%] | inhibition [19] [%] | inhibition [20] [%] |
| --- | --- | --- | --- | --- | --- | --- | --- | --- | --- | --- | --- | --- | --- | --- | --- | --- | --- | --- | --- | --- |
| FC(F)(F)CNc1nccc(-c2cnn3ncccc23)n1 | 2.13 | 1.06 | 0.79 | 3.02 | 6.43 | 3.98 | 4.36 | 0.08 | 3.03 | -0.09 | 1.1 | -0.3 | 1.93 | 1.14 | 0.15 | 2.46 | 1.86 | -0.9 | 0.27 | 1.42 |
| O=C1Nc2ccccc2/C1=C1\CCc2cc(O)ccc21 | 24 | 0.2 | -1.25 | 9.05 | 40.6 | 6.64 | 9.59 | 2.37 | 10.2 | -0.2 | 1.46 | -1.28 | 3.83 | 1.7 | 2.07 | 2.74 | 18.1 | 5.12 | 21 | 1.68 |
| COc1ccc2ncn(-c3cc(O[C@H](C)c4ccccc4C(F)(F)F)c(C(N)=O)s3)c2c1 | 4.83 | -0.55 | 0.78 | 1.28 | 3.44 | -1.44 | 0.1 | 1.71 | 7.56 | -0.14 | 0.75 | 1.24 | 7.53 | -0.11 | -0.07 | -1.94 | 15.9 | 4.06 | 5.38 | 1.28 |
| O=C(O[C@H]1CN[C@H](C#Cc2cc3ncnc(Nc4ccc5c(cnn5Cc5ccccc5)c4)c3s2)C1)N1CCOCC1 | 1.58 | 1.66 | 0.95 | 2.11 | 6.5 | -0.83 | -1.47 | -1.14 | -0.83 | -0.43 | -0.51 | -0.77 | -0.59 | -0.48 | -1.44 | -1.61 | -0.04 | -3.57 | 1.23 | -0.69 |
| NC(=O)c1ccc2c(-c3ccnc(NCCCO)n3)c(-c3ccc(F)cc3)nn2c1 | 1.98 | 0.06 | -1.12 | 6.92 | 7.38 | 5.28 | 2.16 | 1.1 | 0.82 | -0.18 | 1.11 | -0.5 | -0.27 | 1.47 | 1.16 | 3.64 | 16 | 9.22 | 40.4 | 4.13 |
| COc1cccc(-n2ncc3c(N/N=C/c4ccc(C(=O)NCCN(C)C)cc4)ncnc32)c1 | 11.9 | 0.59 | -0.48 | 5.75 | 30.5 | 3.32 | 7.38 | 1.53 | 8.23 | 0.17 | 0.88 | 0.5 | 3.82 | 0.76 | 0.52 | 18.3 | 61.2 | 34.6 | 76 | 2.76 |
| Cc1c2ccc(N(C)c3ccnc(Nc4cccc(S(N)(=O)=O)c4)n3)cc2nn1C | 4.84 | 0.26 | -1.92 | 4.4 | 7.27 | 4.88 | 3.28 | 0.43 | 1.01 | -3.44 | -3.16 | -1.16 | -2.47 | 1.9 | 1.08 | 4.24 | 27.6 | 3.64 | 9.51 | 4.99 |
| CC1=C(C(=O)Nc2ccc3[nH]nc(C)c3c2)C(c2ccc(C(F)(F)F)cc2)CC(=O)N1 (stereo not given) | 4.76 | 0.2 | -1.78 | 4.32 | 0.7 | 2.48 | -2.45 | 1.05 | 0 | 0 | 0.55 | 0.17 | -2.32 | 0.34 | -0.66 | 0.72 | 1.39 | 4.07 | 0.64 | -1.52 |
| CS(=O)(=O)Nc1ccc(-c2ccc3c(NC(=O)C4CC4)n[nH]c3c2)cc1 | 0.66 | 0.49 | -0.44 | 1.67 | 5.46 | 3.59 | -0.4 | 0.94 | 2 | 0.44 | 4 | 0.02 | 2.14 | 0.66 | -1.55 | 3.97 | 5.51 | 5.95 | 1.37 | 0.86 |
